Screens as filed in PubChem.
IL2 activator: activators of IL-2. IL-2 activation reporter assay, cell-based qHTS; stimulated with anti-CD3/CD4/CD28 beads; in transgenic mouse T cells. activation, % (series mostly up to about 46 µM). 360,000 tested, 0.065% active. AID 652025; in the data active = activation above about 50%; inconclusive = mostly about 30% to 49%; also: 0% is about no effect
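Quantitative HTS in unstimulated transgenic mouse T cells, with memory T cells as non-tolerant control and PMA/ionomycin as tolerance-bypass control. Compound pretreatment lasted 60 minutes before 18 h bead stimulation; EGFP/DsRed fluorescence read.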
A549 viability: A549 cytotoxicity, counter-screen for Nrf2 inhibitors | A549 ARE-Fluc cells, CellTiter-Fluor viability, 18-24 h | Potency, µM (highest dose often 46 µM), for the others: at the top dose activity change, negative = cytotoxicity, actives largely listed as inhibitors | 390,000 tested, 0.16% active | AID 504648; also: potency is read from the fitted curve at half-maximal effect; % is scaled to controls: 0 for no effect and ±100 for the full control effect
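A549 ARE_Fluc cells in 5% FBS OPTI-MEM were exposed to compounds in concentration-response for 18-24 h at 37 deg C. Viability was read by CellTiter-Fluor fluorescence (Ex 405/Em 525) after 30 min, before the luciferase read.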
Nrf2 activator: Nrf2 pathway activation. AREc32 ARE-luciferase reporter (MCF7-derived line), luminescence, 24 h. Potency, µM (doses to about 46.1 µM), inactives show at the highest dose activation, hits mostly activators. 410,000 tested, 0.31% active. AID 624171; also: potency is read from the fitted curve at half-maximal effect; % of control where 0% means no effect; nearly all actives have a fitted effect of over 65% in size
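For detection, Steady-Glo was added and plates sat 30 min at RT; before that, AREc32_Fluc cells grown overnight in OPTI-MEM/5% FBS had been treated with 23 nL compound for 24 hr at 37 deg C.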
Nrf2 inh: blocks Nrf2 signaling. A549 ARE-Fluc reporter, luciferase luminescence, 18-24 h. Potency, µM (highest dose often 46 µM), without a hit: at the top dose activity change, negative = inhibition, usual class: inhibitors. 360,000 tested, 2.1% active. AID 504444; also: potency is read from the fitted curve at half-maximal effect; % is scaled to controls: 0 for no effect and ±100 for the full control effect; nearly all actives have a fitted effect of over 60% in size
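Concentration-response testing used A549 ARE_Fluc cells at 5000 cells/well. Following an 18-24 h compound incubation, viability was read by fluorescence (Ex 405/Em 525) and luciferase output by luminescence.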
Active calls of the source: *; ? = inconclusive; . = no result shown; [ ] = dose if it differs, or a comment. Most compounds without a hit are left out; they make up all but 2.3% or so of the library. Unless noted, calls follow the shape of the dose curve; as a rule, active = well fitted curve in the direction sought with a large enough effect; inconclusive = small, poorly fitted or top-dose-only effect, or another doubt; inactive = no such curve, though single readings can be large; an effect the other way counts as inactive or inconclusive.

SMILES | IL2 activator | A549 viability | Nrf2 activator | Nrf2 inh
O=C(c1ccco1)N1CCN(c2nc(C3CC3)nc3sc4c(c23)CCCC4)CC1 | -3.0 | ? | 2.7% | 23.1µM*
C/C(=N\OCC(=O)Nc1ccc2c(c1)OCCO2)c1ccc2c(c1)OCCO2 | 0.5 | -13.7% | -0.4% | 18.4µM*
O=C(NCc1ccccc1)c1nc(S(=O)(=O)Cc2ccc(F)cc2)ncc1Cl | . | ? | -5.9% | 25.9µM*
O=S(=O)(c1cccc(Cl)c1)N1CCN(c2nc(-c3cccs3)nc3ccccc23)CC1 | . | -3.7% | . | ?
Cc1cc(Br)ccc1NC(=O)CN(C)C(=O)C1CCN(c2ncnc3sc(C)c(C)c23)CC1 | -5.3 | 20.6µM* | -0.3% | ?
Clc1ccc(Cn2c(-c3cccnc3Cl)nc3ccccc32)c(Cl)c1 | -0.5 | ? | 2.3% | 18.4µM*
COc1ccc(NC(=O)Nc2cnccn2)c(OC)c1 | 0.2 | -9.1% | 1.9% | 1.4%
Cc1ccc(NC(=O)C2CCN(c3ncnc4c3nc3n4CCCCC3)CC2)cc1Cl | -4.3 | ? | 0.0% | 13µM*
CC(C)(C)OC(=O)Cc1nnc(CNC(=O)c2ccccc2)s1 | . | 1.4% | . | -12.0%
Cn1c(SCC(=O)N/N=C/c2ccc([N+](=O)[O-])s2)nnc1-c1ccccc1 | -5.7 | ? | -1.2% | 20.6µM*
CCCCCn1c(=O)[nH]c2cc(C(=O)NC3CCN(Cc4ccccc4)CC3)ccc2c1=O | -2.7 | 1.1% | 2.3% | -13.4%
Cc1ccc(N(C)C(=O)C2CCN(S(=O)(=O)c3c(C)noc3/C=C/c3c(C)cc(C)cc3C)CC2)cc1 | . | -13.8% | -1.1% | .
CCCOc1ccc(C(=O)Nc2cc3c(cc2N2CCCCC2)n(C)c(=O)n3C)cc1 | . | 0.7% | -1.2% | -0.3%
O=[N+]([O-])c1ccc(S(=O)(=O)CC(CN2CCCCC2)N2CCCCC2)cc1 (configuration not stated) | -1.1 | -4.1% | -0.2% | ?
COc1ccc(C(C#N)=C2C=CC(=NO)C=C2)cc1 | 18.7 | -10.4% | 1.26µM* | -3.5%
CSc1nn(Cc2ccc(C)cc2)c(N)c1S(=O)(=O)c1ccccc1 | . | -1.5% | 0.6% | 16.4µM*
COc1ccc(CC(=O)Nc2ccc3nc(Nc4cccc(Cl)c4)cc(C)c3c2)cc1OC | . | -7.6% | 0.4% | 16.4µM*
O=C1CN(S(=O)(=O)c2c(F)cccc2F)CCN1S(=O)(=O)c1ccc2c(c1)OCCO2 | . | -1.0% | . | -13.5%
Brc1ccc2nc(-c3ccco3)c(Cc3ccsc3)n2c1 | -0.6 | . | ? | .
Cc1ccc(SCC(=O)Nc2ccc3oc(-c4cccc(Cl)c4)nc3c2)cc1 | . | -17.0% | 15.7% | -28.5%
O=[N+]([O-])c1ccc(Cl)cc1N/N=C/c1ccncc1 | 0.1 | -4.7% | 1µM* | -29.6%
COc1cc2c3nnc(-c4ccc(F)cc4)c-3cn(Cc3ccccc3)c2cc1OC | 199.2* | 6.7% | 8.1% | 0.9%
COC(=O)c1ccc(NC(=S)NCCC2=CCCCC2)cc1 | -2.8 | -1.3% | -0.5% | ?
COc1ccc2c(c1)c1c(c(=O)n(-c3cccc(C)c3)c(=O)n1CC(=O)NCCC1=CCCCC1)n2C | . | -1.6% | 1.3% | 2.6%[9.27 µM]
O=C1C(=Cc2ccco2)CCC1=Cc1ccco1 | 0.4 | ? | 18.5% | -6.1%
Cc1ccc(NC(=O)c2ccc(=O)[nH]n2)cc1S(=O)(=O)Nc1ccccc1Cl | 0.2 | -2.0% | 0.3% | -3.8%
Cc1nc(-c2ccc(S(=O)(=O)N3CCN(C(c4ccccc4)c4ccccc4)CC3)s2)cs1 | -0.9 | 8.2% | -1.6% | 3.2%
